Measured potencies and affinities stand elsewhere. Active and inactive are the calls of the source.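 Rule for the calls: active = ATP viability loss whose half-effect dose is at most twice the top dose, in all three treatment times; inconclusive = calls differ between the treatment times; inactive = inactive at every treatment time.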

The nature of the experiment: cytotoxicity in U-251 glioma cells – cell-based, CellTiter-Glo ATP luminescence, several timepoints, dry powder, mechanism study for HRAS target identification, late-stage follow-up (AID 720616). Conditions: U-251 glioblastoma viability; series mostly up to 35 µM. (In ATP-based viability assays light output follows the ATP content of the culture.)
Regarding `Cc1onc(C(=O)N2CCN(C(c3ccc(Cl)cc3)c3ccc(Cl)cc3)CC2)c1[N+](=O)[O-]`, the molecule was called inactive.
On to `Cc1onc(C(=O)N2CCN(C(c3ccncc3)c3ccncc3)CC2)c1[N+](=O)[O-]`, for which the call was inactive.
The same measure for `CCC(=O)N(c1ccc(OC)c(Cl)c1)C(C(=O)NCCc1ccccc1)c1cccs1` (stereo not drawn): “inactive”.

These data come from PubChem BioAssay AID720616 (Broad Institute, 2013).
